This is a sample that favours compounds with a hit; in the whole collection about 12% have one here.
HP1b chromo inh – inhibitors of HP1-beta chromodomain binding to methylated histone tails. hit rate 0.56% among 390,000. AID 540317. P83916. AlphaScreen HP1-beta / biotin-H3K9me3 peptide binding. Potency, µM (series often up to 114 µM), without a hit: at the top dose activity change, negative = inhibition, hits mostly inhibitors; further: nearly all actives have a fitted effect of over 70% in size
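Compound inhibition of the preformed complex between 50 nM HP1-beta and 50 nM biotinylated H3K9me3 peptide was read by AlphaScreen. Buffer was PBS pH 7.4 with 0.01% Tween-20. Incubations ran 30 min at room temperature, with 10 ug/mL donor/acceptor beads.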
JMJD2A Tudor inh – blocks the human JMJD2A Tudor domain. O75164. hit rate 4.4% among 390,000. AlphaScreen JMJD2A-Tudor / H3K4me3 peptide binding. AID 504339. Potency, µM (highest dose often 114 µM), inactives show top-dose activity change, negative = inhibition, actives largely listed as inhibitors; further: on the % scale 0 is the no-effect control and ±100 the full control effect; nearly all actives have a fitted effect of over 50% in size
L3MBTL1 inh – blocks human L3MBTL1; hit rate 0.66% among 230,000; AlphaScreen L3MBTL1–H3K9me1 peptide binding; AID 485360; Potency, µM (doses to about 57.1 µM), without a hit: at the highest dose activity, negative = inhibition, hits mostly inhibitors; further: on the % scale 0 is the no-effect control and ±100 the full control effect; nearly all actives have a fitted effect of over 60% in size
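Read-out is AlphaScreen signal from streptavidin donor and nickel chelate acceptor beads (10 ug/mL final each) bridging L3MBTL1 (50 nM) and biotinylated K9-monomethylated H3(1-15) peptide (75 nM), after 30 min compound exposure at room temperature.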
G9a inh – inhibitors of human histone lysine methyltransferase G9a; Q96KQ7; hit rate 8.8% among 350,000; AID 504332; G9a H3K9 monomethylation, AlphaScreen, 2 h; Potency, µM (titrated, usually from 102 µM), for inactives: at the top dose activity, negative = inhibition, most hits filed as inhibitors; further: on the % scale 0 is the no-effect control and ±100 the full control effect; nearly all actives have a fitted effect of over 75% in size
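Enzyme 20 nM + cpd, 15 min RT; add b-H3K9 pep 500 nM / SAM 20 uM; 2 h RT; anti-H3K9me1 Ab 0.5 ug/mL + SA donor / anti-rabbit acceptor beads 20 ug/mL each, 10 min; AlphaScreen read.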
BAZ2B inh – blocks human BAZ2B. Q9UIF8. AlphaScreen BAZ2B-H3K14Ac peptide displacement. Potency, µM (doses to about 114 µM), for the others: top-dose activity change, negative = inhibition, hits mostly inhibitors. hit rate 4.4% among 360,000; further: on the % scale 0 is the no-effect control and ±100 the full control effect; nearly all actives have a fitted effect of over 60% in size
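Protein-peptide AlphaScreen: BAZ2B 50 nM, b-H3K14Ac 50 nM, 1x PBS pH 7.4 + 0.01% Tween-20. Preincubation 30 min RT; cpd 30 min RT (top 110 uM); beads 20 min RT, light-protected.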
Sfp PPTase inh – Sfp phosphopantetheinyl transferase inhibition. Q9F4F7. Biochemical Sfp PPTase activity, qHTS. Potency, µM, inactives show largest response in the series, negative = inhibition, most hits filed as inhibitors. hit rate 3.5% among 310,000. AID 1490;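 further: the enzyme is Sfp with the accession as filed and its product quenches rhodamine fluorescence; 0% = enzyme reaction without inhibitor and -100% = no enzyme wells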
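Compounds were incubated with enzyme (final 15 nM) for 15 min at room temperature before substrate addition started the reaction. Fluorescence at 525 nm excitation, 598 nm emission was recorded immediately and after 30 minutes.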
* hit, by the source's call; ? = inconclusive; . = no result given; ! = a repeat was not active; [ ] = remark or other dose. The call rests on the fitted dose curve; in most records, active means well fitted curve in the direction sought with a large enough effect; inconclusive means small, poorly fitted or top-dose-only effect, or another doubt; inactive means no such curve, though single readings can be large; an effect the other way counts as inactive or inconclusive. Potency means the concentration at half of the fitted maximal effect.

SMILES	HP1b chromo inh	JMJD2A Tudor inh	L3MBTL1 inh	G9a inh	BAZ2B inh	Sfp PPTase inh
COc1cccc(C(c2sc3nc(-c4ccco4)nn3c2O)N2CCCC2)c1 (stereo unspecified)	18.0%	-18.2%	.	14.1µM*	-20.9%	.
O=C(NCc1ccc(/C=c2\sc3n(c2=O)CCN=3)o1)C(=O)Nc1ccccc1	.	.	25.1µM*	50.1µM*	?	22.4µM*
COS(C)(=O)=O	.	.	.	.	.	20.6%
COc1ccccc1NC(=S)NC(=O)C(C)(C)C	15.4%	-23.1%	28.5%	39.8µM*	-2.0%	-2.8%
Cc1cc(=O)[nH]c(=S)n1-c1ccccc1	38.1%	?	8.4%	?	7.6%	-19.6%
CN(C)c1ccc(CNC(=O)c2ccc(NC(=O)c3nsc4ccccc34)cc2)cc1	10.6%[57 µM]	?	.	-36.1%[59 µM]	-25.4%	.
O=C1N(Cc2ccccc2Cl)c2ccccc2C1(O)c1c[nH]c2ccccc12 (stereo unspecified)	-3.8%	?	.	-19.9%[59 µM]	?	.
O=[N+]([O-])c1ccc(NN=Cc2cccc3ccccc23)cc1	10.5%[57 µM]	-6.2%	.	.	.	.
Cc1c(C(=O)NCCN(C)C)sc2nc3n(c(=O)c12)CCC3	23.4%	-15.5%	.	-5.4%[59 µM]	2.0%	.
CC1(C)OC2C(CO)OC(n3cnc4c(=O)[nH]cnc43)C2O1 (stereo unspecified)	.	.	.	.	.	9.1%
Cc1nc2cccnc2n1C1CCN(C(=O)Nc2ccccc2C(F)(F)F)CC1	30.0%	6.6%	.	9.7%[12.7 µM]	-6.8%	.
CN(C)c1cccc(C(=O)NNC(=S)NC2CC3CCC2C3)c1 (stereo unspecified)	?	?	-8.1%	50.1µM*	-25.6%	12.0%
O=c1[nH]c(C2CCN(S(=O)(=O)c3ccccc3)CC2)nc2c1nnn2Cc1ccccc1	1.0%	50.1µM*	2.2%	?	-8.9%	-7.0%
Cc1ccc2c(CNCCc3ccco3)c(C(=O)O)n(Cc3ccc(F)cc3)c2c1	15.5%	-25.3%	.	?	-34.8%	.
O=C(COc1cccc2ccccc12)Nc1ccc(Cl)cc1C(=O)O	10.4%	-26.9%	.	79.4µM*	-17.9%	-5.0%
CCOC(=O)c1sc(=S)n(-c2ccccc2)c1N	?	-34.0%	-5.4%	?	0.7%	?
CCOc1ccc(-c2ccc(SCC(=O)Nc3nnc(CC)s3)nn2)cc1	9.5%	-17.9%	.	28.2µM*	-2.1%	3.0%
CC(=O)c1c(C)[nH]c(C(=O)NNC(=O)COc2cc(C)cc(C)c2)c1C	16.5%	-14.2%	0.1%	50.1µM*	-25.6%	.
O=C(O)CN1C2=NCCCN2c2ccccc21	13.5%	5.4%	1.1%	?	-25.4%	10.8%
O=C(CN1CCN(C(c2ccccc2)c2ccccc2)CC1)N1CCOCC1	17.9%	17.8µM*	-0.6%	8.91µM*	50.1µM*	-10.5%
Cc1nc(-c2ccc(O)c(O)c2)cs1	?	3.98µM*	.	1.41µM*	-36.4%	56.2µM*
Cc1noc2nc(C(=O)O)nc(N3CCCCC3)c12	6.7%	39.8µM*	.	12.6µM*	?	.
COCc1cc(C)nc2sc(C(=O)N3CCCCC3)c(N)c12	56.8%	-15.2%	.	-9.1%[59 µM]	4.8%	79.4µM*
COc1cc(/C=C/CN2CCC(CO)(CC3CCCCO3)CC2)ccc1O (stereo unspecified)	2.2%	-16.4%	-10.8%	56.2µM*	-23.7%	13.4%
Cc1cccc(-n2cnc(C(=O)NNC(=S)Nc3ccc(Cl)cc3)c2)n1	18.5%	35.5µM*	?	8.91µM*	11.2µM*	11.8%
COc1ccc(C(=O)N2CCN(c3ccccc3OC)CC2)cc1	39.0%	-4.2%	.	?	-16.0%	7.5%
Cc1ccc(/C=N/n2c(COc3ccccc3)n[nH]c2=S)o1	-2.9%	56.2µM*	?	12.6µM*	-32.7%	44.7µM*
Cc1ccc(C)n1-c1c(C(=O)NCCCN2CCN(c3ccc(F)cc3)CC2)sc2ncccc12	-2.9%[57 µM]	50.1µM*	.	-44.8%[59 µM]	?	.
